The panel holds about 79,000 compounds, 15% with a hit somewhere; the sample as a whole holds those more often. Rule as the data show it: active = growth inhibition above about 70%; inactive = the rest.
Assays:
[1] = NCI Yeast Anticancer Drug Screen. Data for the rad50 strain (AID 155);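 also: 0% = growth of vehicle-only cultures of the same strain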; conditions: S. cerevisiae rad50 strain growth inhibition; at 50.0 µM; hits give high values
Method in brief: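 Vehicle-treated cultures provide the reference for the growth inhibition reported for compound-exposed, repair-deficient yeast.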

[2] = NCI Yeast Anticancer Drug Screen. Data for the mec2-1 strain (AID 157); conditions: S. cerevisiae mec2-1 strain, at 50.0 µM, hits give high values
Method in brief: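 Each compound was tested on mec2-1 yeast, a strain altered in DNA damage repair or cell cycle control. Growth inhibition is reported relative to vehicle.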

[3] = NCI Yeast Anticancer Drug Screen. Data for the sgs1 mgt1 strain (AID 161);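 also: 0% = growth of cultures given vehicle only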; conditions: S. cerevisiae sgs1 mgt1 strain, at 50.0 µM, hits give high values
Method in brief: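 Genetically altered yeast, compound exposure, growth inhibition relative to vehicle.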

[4] = NCI Yeast Anticancer Drug Screen. Data for the cln2 rad14 strain (AID 165);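 also: 0% = growth equal to vehicle treated cultures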; conditions: S. cerevisiae cln2 rad14 strain, at 50.0 µM, hits give high values
Method in brief: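 Test compounds were added to cln2 rad14 yeast cultures; inhibition of growth was then determined by comparison with vehicle treatment.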

[5] = NCI Yeast Anticancer Drug Screen. Data for the bub3 strain (AID 167); conditions: S. cerevisiae bub3 mutant strain, at 50.0 µM, hits give high values
Method in brief: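 Mutant yeast screening strain plus compound; vehicle-treated cultures serve as the 0% inhibition reference.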

[6] = NCI Yeast Anticancer Drug Screen. Data for the mlh1 rad18 strain (AID 175); conditions: S. cerevisiae mlh1 rad18 strain growth inhibition; at 50.0 µM; hits give high values
Method in brief: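 Inhibition values reflect reduced growth of mutant yeast versus vehicle-treated controls following compound exposure; the mutations affect DNA damage repair.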

Measured: growth inhibition

OC/C=C(\I)CCCOCOCc1ccccc1
inactive: [1] -14.4% | [2] -4.35% | [3] -7.35% | [4] -18.4% | [5] -10.5% | [6] -36.2%

O=C1CCCCCC1
inactive: [1] 9.95% | [2] -8.9% | [3] 11.2% | [4] -19.2% | [5] -4.45% | [6] 3.4%

O=C1C[CH]([Ge](=[O])[O][Ge](=[O])[CH]2CC(=O)NC(=O)N2)NC(=O)N1 (stereo unspecified)
inactive: [1] 43.9% | [2] 18.2% | [3] 25.1% | [4] 16.6% | [5] -5.3% | [6] 22.1%

CC(=O)Nc1nc(NC(C)=O)c2nc(C)cnc2n1
inactive: [1] 4.45% | [2] 20.6% | [3] -2.35% | [4] 24.4% | [5] 10.6% | [6] 25.2%

COc1ccc(/C=N/N=C/c2ccc(OC)cc2)cc1
inactive: [1] 22.3% | [2] 0.7% | [3] -14.1% | [4] -34.5% | [5] -19.8% | [6] 17.8%

CC1(C)C(=O)C(C)(C)C1=NN
inactive: [1] 7.5% | [2] 11.8% | [3] -4.45% | [4] 3% | [5] -4.9% | [6] 23.9%

CCOC1NC(=O)Oc2ccccc21 (stereo unspecified)
inactive: [1] 4.2% | [2] 0.5% | [3] 8.1% | [4] 7.35% | [5] 10.9% | [6] -37.4%

CC1=N/C(=C\c2cccs2)C(=O)O1
inactive: [1] 26.6% | [2] 30.5% | [3] 28.1% | [4] 20.5% | [5] 22.9% | [6] 28.9%

O=C(NC1CCCCC1)c1ccccc1Cl
inactive: [1] 23.6% | [2] -9.75% | [3] -15.3% | [4] 24.2% | [5] -10.2% | [6] 10.3%

CCCCCc1ccccc1OCC1CO1 (stereo unspecified)
inactive: [1] 6.75% | [2] -9.15% | [3] -17.6% | [4] 11.6% | [5] 5.1% | [6] 27.2%

CCOC(=O)NC(=O)c1cn(CC(=O)NCC(=O)NCC(=O)N2CCN(CCn3c(C)nc(C(N)=O)c3N)CC2)c(=O)[nH]c1=O
inactive: [1] 12.8% | [2] 8.9% | [3] 5.25% | [4] -18.8% | [5] 2.75% | [6] -4.85%

O=C(O)c1c(CN2CCOCC2)c(O)c(O)c(O)c1CN1CCOCC1
inactive: [1] -1.2% | [2] 0.15% | [3] -7.1% | [4] -2.3% | [5] 1.3% | [6] 5.5%

OC(c1ccccc1)c1c(-c2ccccc2)[nH]c(-c2ccccc2)c1C(O)c1ccccc1 (stereo unspecified)
inactive: [1] 1% | [2] 14.8% | [3] -6.5% | [4] 22.2% | [5] -23.3% | [6] -6.9%

CC1=CC(C(O)C(C)C)C(C)(Cc2ccc(C)cn2)NC1c1ccccc1 (stereo unspecified)
inactive: [1] 50.6% | [2] -6.3% | [3] 5.45% | [4] 15.2% | [5] -2.05% | [6] 0.5%

COc1cccc(C(=O)NCCNCCNC(=O)c2cccc(OC)c2OC)c1OC
inactive: [1] -0.8% | [2] 0.7% | [3] -3.95% | [4] -6.6% | [5] -1.75% | [6] -2.35%

O=C(c1ccc([N+](=O)[O-])cc1)c1cc2ccccc2oc1=O
inactive: [1] -12.1% | [2] -8.5% | [3] -9.85% | [4] -73% | [5] -18.4% | [6] -9%

N#Cc1c(N2CCCC2)ncn(Cc2ccccc2)c1=O
inactive: [1] 0.7% | [2] 12.8% | [3] 0.2% | [4] -30.8% | [5] 7.15% | [6] 4.7%

O=C(Cn1c(=O)oc2ccc(C(=O)c3ccccc3Cl)cc21)c1ccc([N+](=O)[O-])cc1
inactive: [1] -27.6% | [2] -28.3% | [3] 13% | [4] -8.45% | [5] -2.25% | [6] -2.65%

CCCCCCCCCO/N=C\c1c2c(O)c3c(O)c(C)c4c(c3c1O)C(=O)C(C)(O/C=C\C(OC)C(C)C(OC(C)=O)C(C)C(O)C(C)C(O)C(C)/C=C\C=C(\C)C(=O)N2)O4 (stereo unspecified)
inactive: [1] -1.15% | [2] 19.9% | [3] 11.5% | [4] -13.9% | [5] -6.6% | [6] 30.8%

CCC(COC(=O)C(c1ccccc1)c1ccccc1)NC1CCCCC1 (stereo unspecified)
inactive: [1] 27.4% | [2] 14.3% | [3] 44.8% | [4] 14.8% | [5] 6.45% | [6] 27.6%

CCCCCCCCCCCCSCCO
inactive: [1] 20.9% | [2] 10.8% | [3] 39% | [4] 31.4% | [5] 17.1% | [6] 39%

— PubChem BioAssay (NCI)
